# Results from PubChem BioAssay AID781 (Emory University Molecular Libraries Screening Center, 2007).
# Screen size: about 220,000 compounds; about 1,600 (0.73%) were called active.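 How the source made its calls: active means inhibition above about 70% (limit read from the data); inactive means the rest.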 What follows is part of a selection rich in actives, with near analogues and random picks from the rest.
# Target: 14-3-3 protein zeta/delta (Bos taurus) (UniProt P63103)
# Test: disruptors of 14-3-3 zeta phospho-Bad complex – biochemical, TR-FRET, bovine 14-3-3 zeta, primary screen (AID 781);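 further: 0% = full 14-3-3 plus peptide FRET controls and 100% = background without 14-3-3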
# Conditions: TR-FRET 14-3-3zeta/Dy647-pBad peptide displacement, 1 h; at 21.7 µM; hits give high values
# Sequence of 14-3-3 protein zeta/delta (Bos taurus) (P63103 whole entry, looked up): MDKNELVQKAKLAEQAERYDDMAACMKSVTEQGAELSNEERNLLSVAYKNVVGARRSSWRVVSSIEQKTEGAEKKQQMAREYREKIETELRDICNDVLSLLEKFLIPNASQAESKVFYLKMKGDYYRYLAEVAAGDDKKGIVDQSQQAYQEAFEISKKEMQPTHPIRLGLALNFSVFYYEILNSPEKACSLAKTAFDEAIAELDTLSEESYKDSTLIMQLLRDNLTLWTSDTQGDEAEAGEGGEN
row,SMILES,inhibition
1,COc1ccccc1CNC(=O)C1CCN(c2nc3ccccc3o2)CC1,-3.16% (inactive)
2,Cc1csc(NC(=O)C2CCCN2C(=O)OCC(C)C)n1 (centres undefined),-4.68% (inactive)
3,O=[N+]([O-])c1cc(Cl)cc(/C=N/NC(=S)Nc2cc(S(=O)(=O)N3CCOCC3)ccc2Cl)c1O,50.2% (inactive)
4,COCCCNCC(=O)Nc1sc(C)c(C)c1C(=O)OC,78.7% (active)
5,COc1cc(/C=N\NC(=O)c2nonc2N)c(OC)cc1Br,71.1% [fluorescence artefact?] (active)
6,CN(c1ccccc1)S(=O)(=O)c1cc(C(=O)Nc2nc3ccccc3[nH]2)ccc1Cl,1.7% (inactive)
7,COc1cc(C(=O)N(Cc2ccc(N(C)C)cc2)C2CCS(=O)(=O)C2)cc(OC)c1OC (centres undefined),94.9% (active)
8,CCCCCCNS(=O)(=O)c1ccccc1Br,-7.16% (inactive)
9,S=c1[nH]nc(-c2ccco2)n1/N=C/c1ccccc1,-2.42% (inactive)
10,Cc1cc([N+](=O)[O-])nn1CCCC(=O)Nc1cccnc1Cl,-8.44% (inactive)
11,CC(C)C(=O)NCc1cc(-c2ccc(Cl)cc2)no1,9.14% (inactive)
12,CN(CC(O)COc1ccc(S(=O)(=O)N2CCOCC2)cc1Cl)C1CCCCC1 (centres undefined),-11.1% (inactive)
13,CCCc1nc(-c2cc3cc(C)ccc3[nH]c2=O)no1,-0.29% (inactive)
14,O=C(N/N=C/c1ccccn1)c1cccnc1,-10.3% (inactive)
15,O=C(c1ccco1)N1CCN(CCOc2ccccc2)CC1,-0.94% (inactive)
16,O=C(CSc1ccsc1[N+](=O)[O-])N1CCCCC1,-7.81% (inactive)
17,Cc1nn(CC2CC2)c(=O)n1N(C)c1ncc(C(F)(F)F)cc1Cl,-11.7% (inactive)
18,CC(Sc1nc2c([nH]c3ccccc32)c(=O)n1C)c1ccccc1 (centres undefined),98.1% (active)
19,Cc1cc(=O)[nH]c(=S)[nH]1,0.3% (inactive)
20,COc1ccc(C(=O)Nc2cccnc2)cc1C(=O)Nc1cccnc1,2.89% (inactive)

row,SMILES,inhibition
1,Cn1c(COc2ccc(Cl)cc2)nc2ccccc2c1=O,89.6% (active)
2,CN1C(=O)/C(=N/OC(=O)c2ccccc2Br)c2ccccc21,9.1% (inactive)
3,CCN(c1ccccc1)S(=O)(=O)c1ccc(N)cc1,71.9% (active)
4,Cc1ccc(OCC(=O)Nc2ccccc2Sc2ccc(Cl)cc2)c([N+](=O)[O-])n1,71.7% [fluorescence artefact?] (active)
5,CCCCn1c(=S)[nH]c2ccccc2c1=O,10.7% (inactive)
6,CN(C)S(=O)(=O)c1cccc(-c2nn(-c3ccccc3)cc2/C=C2\SC(=S)N(CC(=O)O)C2=O)c1,12% (inactive)
7,NC(N)=N/N=C/c1ccc(OCc2ccc(Cl)cc2Cl)cc1,98.2% [fluorescence artefact?] (active)
8,FC(F)(F)c1nc(-c2ccccc2)ncc1-c1nnnn1-c1ccccc1,13.7% (inactive)
9,COCc1c(N)c(C)nc(Cl)c1C#N,-17% (inactive)
10,C[C@@H]1C[C@@H]2O[C@H]2/C=C\C=C\C(=O)Cc2c(Cl)c(O)cc(O)c2C(=O)O1,-2.99% (inactive)
11,Cc1cc(NC(=O)OC(C)C)ccc1-c1ccc(NC(=O)OC(C)C)cc1C,12% (inactive)
12,CC1CCC2(CC1)NC(=O)N(Cc1nnc(-c3cccs3)o1)C2=O (centres undefined),21.6% (inactive)
13,Cc1ccc2cc(C#N)c(NCCNC(=S)NCCCN3CCOCC3)nc2c1,-9.87% (inactive)
14,CCOC(=O)CN(C(=O)COc1nc(C)cc(C)c1C#N)c1ccc(Cl)cc1,-3.15% (inactive)
15,O=S(=O)(NCC1CCCO1)c1ccc2ccccc2c1 (centres undefined),2.47% (inactive)
16,CCC(Oc1ccccc1)C(=O)NCc1cccnc1 (centres undefined),-2.17% (inactive)
17,COc1cc(NC(=O)c2cncc(-c3ccc(C#N)cc3)c2)cc(C(=O)Nc2cccc(C(F)(F)F)c2)c1,23% (inactive)
18,O=Cc1ccc(OCc2cn3ccccc3n2)cc1,-3.57% (inactive)
19,O=C1COc2ccc(C(=O)COC(=O)C3CC(O)CN3S(=O)(=O)c3ccc(Cl)cc3)cc2N1 (centres undefined),0.1% (inactive)
